Marburg entry inh – qHTS for inhibitors of binding or entry into cells for Marburg Virus; 300,000 tested, 1.8% active; Potency, µM (titrated, usually from 37.8 µM), for the others: top-dose activity change, negative = inhibition, usual class: inhibitors; AID 540276, 2011; Marburg virus pseudotyped entry inhibition, cell reporter; calls by dose curve; tested in HEK293 cells
FMDV inh – High Throughput Screening for Foot and Mouth Disease Virus Antivirals | FMDV antiviral cell-based qHTS | Potency, µM (highest dose often 57.9 µM), for the others: at the highest dose activity change, negative = inhibition, most hits filed as inhibitors | 410,000 tested, 1.2% active | AID 1159524, 2015; calls by dose curve; tested in HEK293T cells; also: read-out not given here; nearly all actives have a fitted effect of over 45% in size
Sm TGR inh – qHTS Assay for the Inhibitors of Schistosoma Mansoni Peroxiredoxins. Potency, µM (doses to about 114 µM), without a hit: at the top dose activity change, negative = inhibition, hits mostly inhibitors. Schistosoma mansoni thioredoxin glutathione reductase (TGR), Q962Y6. 360,000 tested, 3% active. purified TGR, DTNB reduction, TNB absorbance 405 nm; active = well fitted inhibition curve with a large enough effect; inconclusive = small, poorly fitted or top-dose-only effect; inactive = no such curve, though single readings can be large or run the other way; also: nearly all actives have a fitted effect of over 60% in size
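TGR 20 nM + NADPH 100 uM (dispensed conc.), cpd preinc 15 min RT; start with NADPH (500 uM addition) then DTNB (15 mM addition). Kinetic TNB absorbance, 405 nm filter. Four-parameter Hill fit across titration.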
LASV entry inh – qHTS for Inhibitors of binding or entry into cells for Lassa Virus. Lassa virus pseudotype entry inhibition, cell reporter. Potency, µM (titrated, usually from 37.9 µM), without a hit: at the highest dose activity change, negative = inhibition, usual class: inhibitors. 300,000 tested, 1.2% active. AID 540256, 2011; calls by dose curve; tested in HEK293 cells; also: nearly all actives have a fitted effect of over 50% in size
Vaccinia mCherry – qHTS for Stage-Specific Inhibitors of Vaccinia Orthopoxvirus: mCherry Reporter Primary qHTS; AID 720579, 2013; Potency, µM (highest dose often 36.5 µM), without a hit: top-dose activity change, negative = inhibition, hits mostly inhibitors; 310,000 tested, 0.63% active; Vaccinia virus mCherry reporter infection, fluorescence; calls by dose curve; tested in A549 cells; also: nearly all actives have a fitted effect of over 35% in size
Vaccinia Venus – qHTS for Stage-Specific Inhibitors of Vaccinia Orthopoxvirus: Venus Reporter Primary qHTS | Vaccinia virus Venus reporter expression, fluorescence | Potency, µM (highest dose often 36.5 µM), for the others: top-dose activity change, negative = inhibition, usual class: inhibitors | 330,000 tested, 0.46% active; calls by dose curve; tested in A549 cells; also: nearly all actives have a fitted effect of over 30% in size
The depositor's hits bear a star; i = inactive; u = inconclusive; x = not tested or not shown; ! = repeats disagree; [ ] = dose if it differs, or a comment. Rows were chosen to be rich in hits. Some 5.4% of all compounds tested hit in one or more screens of this group. % is scaled to controls: 0 for no effect and ±100 for the full control effect; potency is read from the fitted curve at half-maximal effect.

SMILES | Marburg entry inh | FMDV inh | Sm TGR inh | LASV entry inh | Vaccinia mCherry | Vaccinia Venus
CC[C@@H](C)[C@@H](N)C1=N[C@H](C(=O)N[C@@H](CC(C)C)C(=O)N[C@@H](CCC(=O)O)C(=O)N[C@@H](C(=O)N[C@@H]2CCCCNC(=O)[C@@H](CC(N)=O)NC(=O)[C@@H](CC(=O)O)NC(=O)[C@@H](Cc3cnc[nH]3)NC(=O)[C@@H](Cc3ccccc3)NC(=O)[C@@H]([C@H](C)CC)NC(=O)[C@@H](CCCN)NC2=O)[C@@H](C)CC)CS1 | x | -8.4% | x | x | i | u
CC(C)N=c1scc(-c2ccco2)n1/N=C/c1ccc(O)c(O)c1 | x | 1.3% | -12.2% | x | x | x
O=C(O)c1cccc(NC2=C(n3nnc4ccccc43)C(=O)c3ccccc3C2=O)c1 | x | -14.1% | 44.7µM* | x | x | x
CC(C)[C@@]1(NC(=O)[C@@H]2C=C3c4cccc5[nH]cc(c45)C[C@H]3N(C)C2)O[C@@]2(O)[C@@H]3CCCN3C(=O)[C@H](Cc3ccccc3)N2C1=O | u | x | 8.91µM* | -11.5% | x | x
COc1ccccc1CNC(=O)C1CCN(S(=O)(=O)c2c(C)noc2/C=C/c2c(C)cc(C)cc2C)CC1 | x | -13.2% | 1.9% | 27.1%[46.1 µM] | -4.9%[7.34 µM] | -8.1%[7.34 µM]
CCCC(=O)N1CCN(c2ccc(NC(=O)c3ccc([N+](=O)[O-])o3)cc2Cl)CC1 | u | 20µM* | u | u | 10µM* | u
Oc1ccc(CNc2ccc(F)cc2)c2cccnc12 | u | -28.0% | u | u | x | x
CCC(C)c1ccccc1NC(=O)COC(=O)c1ccc2[nH]c3c(c2c1)CCCC3 (stereo not drawn) | 2.24µM* | 28.2µM* | 0.2% | u | u | u
COCCn1c(C)cc(C(=O)COC(=O)c2cccc(O)c2)c1C | x | 11.2µM* | -2.2% | x | x | x
COc1ccc(N2CCN(C(=O)c3ccccc3)CC2)c([N+](=O)[O-])c1 | -0.7%[46.1 µM] | -12.2% | 1.2% | -3.0% | -29.7% | -6.5%
COc1ccc(C2c3cc4c(cc3OC(N3CCOCC3)C2C)OCO4)c(OC)c1 (stereo not drawn) | u | 0.0% | x | 6.31µM* | u | u
CCOC(=O)c1c(C)[nH]c(N=Nc2ccc(C)cc2)c1C | u | x | -30.2% | -0.8% | -13.4% | -18.7%
Cc1ccc(-c2noc(-c3ccccc3NC(=O)C3CC(=O)N(c4ccc(C)cc4)C3)n2)cc1 (stereo not drawn) | -12.1%[46.1 µM] | 16.0% | -11.1% | 8.8%[46.1 µM] | -26.2% | -27.5%
O=C(c1ccco1)N1c2ccccc2Sc2ccccc21 | 22.4µM* | u | u | u | -19.1% | -16.2%
Cc1ccccc1-n1nnnc1SCc1csc(-c2ccccc2)n1 | u | -29.4% | 13.4%[11.4 µM] | 13µM* | x | x
CCc1c(C)nc2ncnn2c1NCCc1ccc(OC)cc1 | u | 11.2µM* | -1.9% | u | x | x
CCn1c(Cl)c(C=O)s/c1=N\S(=O)(=O)c1ccccc1 | x | u | 0.316µM* | x | u | u
CCN(CC)c1ccc(NC(=O)c2cccn2-c2nnc(N3CCCCC3)s2)c(C)c1 | x | u | 15.0% | u | -13.9% | -10.6%
CCN1CCN(C(=O)c2cnn(-c3ncc4c(n3)-c3ccccc3CCC4)c2COC)CC1 | x | 8.5% | x | x | -1.2% | -18.5%
CCc1nc2cc(C(=O)N(C)CC3COCCO3)cc(NC(=O)c3ccccc3OC)c2n1C (stereo not drawn) | x | -5.6% | x | x | -12.1% | -5.0%
S=C(NCc1ccco1)Nc1ccc(Br)cc1Cl | -14.5%[46.1 µM] | 58.9% | u | 8.1% | -24.1% | -17.8%
CN(C(=S)Nc1ccccc1)c1ccccc1 | u | -16.6% | -31.0% | 1.2% | -8.4% | -6.8%
CC1(C)CC(=O)C2=C(C1)Oc1nc3ccccc3cc1C2C(C#N)C#N (stereo not drawn) | u | 8.91µM* | 0.0% | 15.8µM* | u | 11.2µM*
Cc1cc(C)nc(/N=c2/ssnc2Cl)c1 | -20.6% | 28.2µM* | -4.8% | 5.6% | -10.4% | 24.9%
Nc1ccc(-c2nc3c(Cl)cc(N)cc3[nH]2)cc1 | u | 3.98µM* | 5.5% | 11.2µM* | -9.6% | -12.6%
SMILES | Marburg entry inh | FMDV inh | Sm TGR inh | LASV entry inh | Vaccinia mCherry | Vaccinia Venus
COCCn1c(C)cc(C(=O)COC(=O)c2ccc([N+](=O)[O-])o2)c1C | 21.2%[46.1 µM] | 1.3% | 35.5µM* | -29.9%[46.1 µM] | -6.3% | -10.3%
Clc1ccc([C@@H](c2ccccc2Cl)C(Cl)Cl)cc1 | -12.3% | x | x | x | x | x
CCOC(=O)c1ccc(N=c2scc(C)n2CC)cc1 | 5.62µM* | -0.9% | -35.0% | u | i | 11.7%
CN(C)CCNC(=O)c1ccc(COc2ccc(Cl)cc2Cl)cc1 | 8.2µM* | -14.5% | 5.2% | u | x | x
COC(=O)N1C(C=Cc2ccc3c(c2)OCO3)=Cc2ccccc2C1CC(C)=O (stereo not drawn) | -12.3%[14.2 µM] | x | x | u | x | x
CC1(C)C(=O)OC(c2cc(Br)ccc2O)C(C)(C)C1=O (stereo not drawn) | -5.1% | 35.5µM* | 2.3% | -1.8% | -16.4% | u
CCOC(=O)CCCCC(=O)c1[nH]c(=O)[nH]c1CSc1nc(C)cc(C)n1 | 8.7%[46.1 µM] | -2.1% | 8.1%[11.4 µM] | -15.3% | x | -20.0%
CN=c1scc(-c2cccs2)n1/N=C/c1ccc(O)c(O)c1O | u | 10µM* | u | u | -21.7% | -5.3%
CCOC(=O)c1[nH]nc(-c2c(O)cc(C)cc2O)c1-c1csc(C)n1 | 11.7% | -13.2% | u | -0.8% | -10.1% | 1.8%
O=C(CCNS(=O)(=O)c1cccc2nonc12)NC1CCCCC1 | -5.3%[46.1 µM] | 2.8% | -9.6% | 7.7%[46.1 µM] | i | -21.8%
COC(=O)C1=C(C)N(c2ccc(Cl)cc2)/C(=C/c2ccc(O)cc2)C1=O | u | 25.1µM* | x | -20.4% | -6.3% | -7.5%
Cc1cc(C(=O)CSc2nc3ccccc3[nH]2)c(C)n1CC1CCCO1 (stereo not drawn) | u | 11.2µM* | 0.9% | 7.94µM* | -27.8% | -18.2%
COc1ccc(-c2nc(S(=O)(=O)c3ccc(C)cc3)c(N3CCCC3)o2)cc1 | u | -13.7% | 2µM* | -1.0% | -9.0% | 0.6%
Cc1cc(Cl)ccc1OC(C)C(=O)O (stereo not drawn) | x | -15.6% | -0.2% | x | i | -12.8%
COc1ccc(OCc2nc3ccc(S(=O)(=O)Nc4ccccc4Cl)cc3[nH]2)cc1 | 16.8% | -12.6% | -2.8% | -3.0% | u | u
CCCN1CCCC(C(=O)c2cc(C)c(OC)c(C)c2)C1 (stereo not drawn) | u | -9.6% | u | u | -19.6% | -12.6%
Cc1cc(C)c2oc(-c3ccc(C)c(NC(=O)/C=C/c4ccco4)c3)nc2c1 | 5.1%[46.1 µM] | -0.7% | 12.6µM* | 24.7%[46.1 µM] | -8.3% | -4.9%
CCCCCCCCCCCCCCCC(=O)C1=C(O)C(CO)OC1=O (stereo not drawn) | x | 1.7% | x | x | i | -10.9%[60.7 µM]
CCn1ncc(CNC(=O)CCCSc2nc(-c3ccco3)cc(C(F)(F)F)n2)c1C | -11.1% | u | 39.8µM* | -10.4% | x | u
